Source: PubChem BioAssay AID2685 (National Center for Advancing Translational Sciences (NCATS), 2010)
Among all 320,000 compounds or so, about 2,100 (0.66%) were called active. Roughly 53% stayed inconclusive and do not appear here. Calls come from the whole dose curve; as a rule, active = well fitted inhibition curve with a large enough effect in the signal ratio, with a control signal flat (not every such curve was filed as active); inconclusive = small, poorly fitted or top-dose-only effect, or effect the other way, or a change in a side signal; inactive = flat fitted curve, though single readings scatter; the % refers to the signal ratio. The entries come from a sample that favours actives as a whole.

Test: qHTS Assay for Lipid Storage Modulators in Drosophila S3 Cells;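 for cell number change: cells counted by Cell Tracker Red CMTPX staining in the red channel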; for lipid storage change, negative = inhibition: % is set by controls: 0 for no effect and ±100 for the full control effect
Details: BODIPY lipid droplet fluorescence, 18-24 h, cells fed with added oleic acid; cell number change: measured here: cell count max response; series mostly up to 46.1 µM
Outline: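 Drosophila S3 cells loaded with oleic acid (400 uM, as added) and compounds at several concentrations; lipid droplets imaged by 488-nm laser-scanning cytometry, 500–530 nm intensity and object ratio to cell channel. Percent activity normalized to 20 uM Triacsin C.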
Potency is the fitted concentration of half-maximal effect.

Row | SMILES | Potency | cell number change | lipid storage change, negative = inhibition
1 | O=C(Nc1ccc(Oc2cccnc2)cc1)C1CCN(Cc2cccc(Cl)c2)CC1 | inactive | 27.9% | –
2 | CN=Cc1nc(-c2ccccc2)oc1O | inactive | 3.36% | –
3 | COc1cc(/C=C2/SC(=S)N(CCC(=O)Nc3ccccc3)C2=O)cc(OC)c1OC | 1.84 µM (active) | – | –
4 | Cc1cc(Cl)ccc1NC(=S)NCC(C)C | inactive | -2.85% | –
5 | Cc1ccc(S(=O)(=O)Nc2c(O)c3ccccc3oc2=O)cc1C | inactive | 6.35% | –
6 | COc1ccc(C(=O)OCc2ccc(C)cc2)cc1S(=O)(=O)N1CCOCC1 | inactive | 0.435% | –
7 | COc1nc(N/N=C/c2ccc(-c3cccc([N+](=O)[O-])c3)o2)nc(N2CCOCC2)n1 | inactive | -9.45% | –
8 | O=C(Cn1cc(S(=O)(=O)Cc2ccccc2)c2ccccc21)N1CCOCC1 | inactive | 6.54% | –
9 | CSc1cc(C)n(-c2ccc(Cl)cc2)c(=S)c1C(C)=O | inactive | 5.69% | –
10 | CC(Oc1ccc(-c2nnco2)cc1)C(=O)N1CCOCC1 (stereo not given) | inactive | 6.36% | –
11 | CCCN(CCC)S(=O)(=O)c1nc2nc(C)cc(C)n2n1 | inactive | 8.75% | –
12 | C[N+]1(CCC(=O)c2ccccc2)CCCCC1 | inactive | 3.5% | –
13 | Cc1ccc(NS(=O)(=O)c2ccc3c(c2)NC(=O)CO3)c(C)c1 | inactive | -9.44% | –
14 | CCC(=O)Nc1nnc(SCCOC)s1 | inactive | – | –
15 | COC(=O)c1ccc(NC(=O)c2ccc(NS(=O)(=O)c3cccc4cccnc34)cc2)cc1 | inactive | -0.185% | –
16 | CCOC(=O)C1(CCOC)CCN(Cc2ccc(C3CCCCO3)s2)CC1 (stereo not given) | inactive | -8.03% | –
17 | O=C1CC(N2CCN(C/C=C/c3ccccc3)CC2)C(=O)N1CCc1ccccc1 (stereo not given) | 3.26 µM (active) | -18.6% | –
18 | O=C(Nc1ccc2nc3n(c(=O)c2c1)CCCCC3)c1ccccn1 | inactive | -14.9% | –
19 | CCc1noc(C)c1C(=O)Nc1ccc(F)c(F)c1F | inactive | -3.41% | –
20 | COc1ccc(NC(=O)CCN2CCCC(C)C2)cc1 (stereo not given) | inactive | 17% | –
21 | O=C(CCNC(=O)c1ccccc1Cl)Nc1nc2ccccc2s1 | inactive | 9.97% | –
22 | O=[N+]([O-])c1ccc(S(=O)(=O)NCCc2ccncc2)cc1 | inactive | 17.1% | –
23 | O=C(CN(C(=O)CCC(=O)Nc1nccs1)c1ccc2c(c1)OCO2)NCc1ccccc1 | inactive | – | –
24 | CCOc1ccc(CNc2ccc(N3CCN(Cc4ccccc4)CC3)cc2)cc1 | 2.31 µM (active) | – | –
25 | COc1ccc(-n2ncc3c2CC(C)(C)CC3NC(=O)c2ccnn2C)cc1 (stereo not given) | 14.6 µM (active) | -19.1% | –

Row | SMILES | Potency | cell number change | lipid storage change, negative = inhibition
26 | O=C(NC1CCN(S(=O)(=O)c2ccc(Cl)c(F)c2)CC1)c1cccnc1 | inactive | -17.9% | –
27 | CCCCCCSc1ccc([C@@H]2[C@H]3C(=O)N(CC)C(=O)[C@H]3[C@]3(C(=O)OC)CCCN23)cc1 | 0.517 µM (active) | – | –
28 | CCCN(CC(=O)Nc1ccccc1C)C(=O)c1ccc(COc2ccccc2)cc1 | inactive | – | –
29 | O=C(Cn1c2ccccc2c2nc3n(c(=O)c21)CCS3)Nc1ccccc1C(F)(F)F | inactive | -11.3% | –
30 | O=C(O)C1CCN(C(=O)c2ccccc2Cl)CC1 | 18.4 µM (active) | 6.2% | –
31 | CC(C)Cn1c(CCNC(=O)c2ccco2)nc2ccccc21 | 3.66 µM (active) | – | –
32 | CCOc1ncccc1C(=O)NCc1ccccc1Cl | inactive | – | –
33 | COc1ccc(CC(=O)NNC(=O)CSc2nnc(C)n2-c2ccccc2)cc1 | inactive | -9.57% | –
34 | Nc1nnc(SCC(=O)Nc2ccc(S(=O)(=O)N3CCOCC3)cc2)s1 | inactive | – | –
35 | Cc1cc(NC(=O)c2cccs2)ncc1NC(=O)c1cccc(F)c1 | inactive | 0.447% | –
36 | CC(C)c1c(C(=O)N/N=C/c2cccnc2)nnn1-c1nonc1N | inactive | -22.2% | –
37 | CCOc1ccc(C(C(=O)NC2CCCC2)N(CCCO)C(=O)c2ccc(-c3ccccc3)[nH]2)cc1 (stereo not given) | inactive | 42.7% | –
38 | COc1ccc(C(=O)NC(=S)NNC(=O)c2ccco2)cc1 | inactive | -19.8% | –
39 | CC1CCCCN1Cc1c(O)ccc2c(=O)c(-c3ccc(Cl)cc3Cl)coc12 (stereo not given) | inactive | -3.44% | –
40 | CCc1cc(=O)oc2c3c(cc(OCC(=O)NCc4ccncc4)c12)OC(C)(C)CC3 | inactive | 18.3% | –
41 | c1ccc(N2CCN(CCc3nnc4n3CCCCC4)CC2)cc1 | inactive | 1.29% | –
42 | CCCc1nc(SCC(=O)N2CCc3ccccc3C2)c2ccccc2n1 | inactive | -13.9% | –
43 | O=c1c(Cc2ccc(Cl)cc2)c(O)ccn1Cc1cccs1 | inactive | 1.85% | –
44 | CC(C)(C)N(Cc1ccccc1)C(=O)COC(=O)c1ccc(Br)o1 | inactive | -7.45% | –
45 | Cc1cc(C(=O)NC2CCCc3c2cnn3-c2cccc(C)c2C)n(C)n1 (stereo not given) | 0.92 µM (active) | 5.94% | –
46 | C=CCOc1ccccc1CN(C(=O)CCl)c1ccc2c(c1)OCO2 | 9.2 µM (active) | 10.9% | –
47 | CCN(c1ccccc1)S(=O)(=O)c1c[nH]c2ccc([N+](=O)[O-])cc12 | 5.8 µM (active) | -8.56% | –
48 | CN1CCN(C(=O)CCCN2C(=O)/C(=C/c3ccccc3)SC2=S)CC1 | 8.2 µM (active) | 3.91% | –
49 | COc1ccc(-c2cc(=O)oc3cc(OCc4nn[nH]n4)ccc23)cc1 | inactive | 14.9% | –
50 | CCOc1ccc(S(=O)(=O)NC2CCCC2)cc1 | inactive | 13.5% | –

Row | SMILES | Potency | cell number change | lipid storage change, negative = inhibition
51 | Cn1nc(C(=O)Nc2nc(-c3ccccn3)cs2)c2ccccc2c1=O | inactive | -20.7% | –
52 | CSc1nsc(SCC(=O)Nc2nncs2)n1 | inactive | 10.5% | –
53 | COc1ccc(/C=C2\N=C3CCCCCN3C2=O)cc1OC | inactive | -0.0934% | –
54 | COc1cc2ccccc2cc1C(=O)NC(=S)Nc1cc(C(=O)O)ccc1C | inactive | -26.2% | –
55 | Cc1ccc(/C=N/n2c(-c3ccccc3)n[nH]c2=S)cc1 | inactive | 7.92% | –
56 | O=C(CSC1=NCCS1)N1CCN(c2ccccc2)CC1 | inactive | -11.5% | –
57 | CCOc1ccc2oc(C(=O)OCC(=O)NC3CCCCC3)c(C)c2c1 | inactive | -21.4% | –
58 | COc1ccccc1C(C)NC(=O)c1cc(=O)[nH]c2ccccc12 (stereo not given) | inactive | -5.13% | –
59 | O=C(NCc1cccnc1)Nc1cccc([N+](=O)[O-])c1 | inactive | 6.23% | –
60 | COc1cc(/C=C/C(=O)NC(C)C2CC3CCC2C3)cc(OC)c1OC (stereo not given) | 2.91 µM (active) | 13.5% | –
61 | O=C(CSc1nnc(Nc2ccccc2F)s1)NC1CCCC1 | 11.6 µM (active) | -17.4% | –
62 | COCCN(C(=O)c1ccccc1)c1nc(-c2ccc(OC)cc2)cs1 | inactive | -13.2% | –
63 | Cc1ccc(NC(=O)Nc2nc3ccc(S(C)(=O)=O)cc3s2)cc1 | inactive | 0.9% | –
64 | O=C(CCN1C(=O)/C(=C/c2ccccc2F)SC1=S)NC1C=CS(=O)(=O)C1 (stereo not given) | inactive | – | –
65 | CC(=O)c1cccc(NC(=O)c2ccccc2OCc2ccc(F)cc2)c1 | inactive | 17.5% | –
66 | CC(=O)Nc1nc(=O)c2ccccc2s1 | inactive | -8.23% | –
67 | CCc1nc2ccccc2c(C(=O)OCC(=O)NCc2ccco2)c1C | inactive | 16.5% | –
68 | Cc1cc(C)c(S(=O)(=O)Nc2nnc(CC(C)C)s2)c(C)c1 | inactive | -5.67% | –
69 | O=C(O)C1C2C=CC(O2)C1C(=O)Nc1ccc(S(=O)(=O)N2CCc3ccccc32)cc1 (stereo not given) | inactive | -9.33% | –
70 | Cc1ccc(S(=O)(=O)N2CCC(C(=O)Nc3ccccc3N3CCCC3)CC2)cc1 | inactive | – | –
71 | COc1ccc(CCNC(=O)CCOc2cc(C)ccc2C)cc1OC | inactive | -23.2% | –
72 | CCOc1ccccc1C(=O)N[C@H](C(=O)OCc1cc(=O)oc2cc(C)ccc12)C(C)C | inactive | 1.89% | –
73 | C=CCN(C(=O)c1csnn1)C(C(=O)NC1CCCCC1)c1ccccc1F (stereo not given) | 13 µM (active) | 2.14% | –
74 | Cc1ccccc1C(=O)NC1CCN(CC(=O)Nc2ccccc2)CC1 | inactive | -25.1% | –
75 | COC(=O)CCCCCCCCCC[N+]1(C)CCCCC1 | inactive | 12.8% | –

Row | SMILES | Potency | cell number change | lipid storage change, negative = inhibition
76 | Cc1nc2cc(C(=O)OCC(=O)Nc3cccc(Cl)c3)ccc2n1-c1ccccc1 | inactive | 16.2% | –
77 | C=CCn1c(=O)c(C(=O)Nc2ccccc2O)c(O)c2ccccc21 | inactive | 3.13% | –
78 | COc1ccc2c(c1)C(C)=CC(C)(C)N2S(=O)(=O)c1ccc(C)cc1 | inactive | 5.92% | –
79 | NC(=O)C1CCN(C(=O)CSc2nc3ccccc3o2)CC1 | inactive | – | –
80 | CCN(CC)c1ccc(/C=N/Nc2ccccc2)c(O)c1 | inactive | -10.7% | –
81 | COc1ccc(-c2cc(C(=O)NC3CCCC3)no2)cc1 | inactive | 6.09% | –
82 | Cc1ccc(-n2c(N)cc(=O)nc2SCC(=O)NC2CCCCC2)cc1C | inactive | -3.12% | –
83 | Cc1nc(CS(=O)c2ccc(Cl)cc2)cc(N2CCOCC2)n1 (stereo not given) | inactive | -22.4% | –
84 | CCOC(=O)c1c(-c2ccc(C)cc2)csc1NC(=O)C1CCCO1 (stereo not given) | 6.51 µM (active) | 11.7% | –
85 | CC(C)/C(=N/Nc1ccccc1[N+](=O)[O-])c1ccccc1 | 9.2 µM (active) | -12.6% | –
86 | CCOC(=O)[C@H]1[C@H]2COc3ccccc3[C@@H]2N2C(=O)c3cc(OC)ccc3NC(=O)[C@@]12C | inactive | -11.2% | –
87 | COc1ccc(CNC(C)C23CC4CC(CC(C4)C2)C3)c(OC)c1OC (stereo not given) | inactive | 0.296% | –
88 | CN(C(=O)CC1C(=O)NCCN1Cc1ccc(F)c(F)c1)C1CCOCC1 (stereo not given) | inactive | 1.07% | –
89 | COc1ccc(C(C)=O)cc1CSc1nnc(Nc2ccccc2)s1 | 2.31 µM (active) | -8.23% | –
90 | CCC1C(=O)N=C(SCC(=O)Nc2ccc(S(N)(=O)=O)cc2)NC1=O (stereo not given) | 6.51 µM (active) | -37.4% | –
91 | O=C1COc2ccc(S(=O)(=O)N3CCN(c4cccc(Cl)c4)CC3)cc2N1 | inactive | -0.295% | –
92 | COc1ccc(N(CC(=O)NC2CC3CCC2C3)S(=O)(=O)c2ccc(C)cc2)cc1OC (stereo not given) | inactive | 8.82% | –
93 | CCOC(=O)c1sc2nc(CSc3nc4ccccc4n3CC)[nH]c(=O)c2c1C | inactive | -16.4% | –
94 | Cc1cnc(C(=O)NNC(=O)c2ccc(Br)cc2)cn1 | inactive | – | –
95 | CC(NC(=O)c1ccco1)c1nc(-c2ccccc2)no1 (stereo not given) | 25.9 µM (active) | 24.3% | –
96 | CSCCC(NS(=O)(=O)c1ccccc1F)C(=O)NNC(=O)c1csc(N2CCOCC2)n1 (stereo not given) | – | -7.74% | 27.4% [at 0.0737 µM] (inactive)
97 | CCN(CC(=O)Nc1ccccc1C(F)(F)F)C(=O)CSCc1ccc(C)cc1 | inactive | 3.04% | –
98 | CCCn1c(SCC(=O)Nc2ccc(NC(C)=O)cc2)nc2c1c(=O)n(C)c(=O)n2C | inactive | 7.69% | –
99 | O=C(CCOc1ccccc1)N1CCN(S(=O)(=O)c2cccs2)CC1 | inactive | 5.86% | –
